Measured values published in PubChem BioAssay (Tox21).
Inconclusive results are not listed. Active and inactive are the calls of the source. The call rests on the fitted dose curve; in most records, active means well fitted cell-killing curve with a large enough effect in the repeat runs; inconclusive means weak or mixed curves; inactive means flat fitted curve, though single readings scatter.

experiment: qHTS assay to identify small molecule antagonists of the TGF-beta/Smad signaling pathway - cell viability counter screen (AID 1346824); conditions: SBE-bla HEK293T viability, CellTiter-Glo luminescence; series mostly up to 76.8 µM; viability change, negative = cytotoxic: at the top concentration; further: nearly all actives have a fitted effect of over 50% in size
Excerpt: U.S. Tox21 Program National Center for Advancing Translational Sciences [NCATS] NIH Chemical Genomics Center [NCGC] U.S. Environmental Protection Agency [EPA] National Institutes of Environmental Health Sciences [NIEHS] National Toxicology Program [NTP] U.S. Food and Drug Administration [FDA] Tox21 Assay Overview: Transforming growth factor beta (TGF-beta) superfamily consists of a large number of structurally related dimeric proteins that act as hormones or local mediators in regulating a wide range of biological functions. This superfamily includes TGF-betas themselves, the bone morphogenetic proteins (BMPs) and the activins. These ligands induce oligomerization of serine/threonine receptor kinases and phosphorylate the cytoplasmic signaling molecules of Smad protein family. CellSensor SBE-bla HEK 293T cell line (Life Technologies, Carlsbad, CA), responsive to TGF-beta was used to screen Tox21 10K compound library for identification of agonists/antagonists of the Smad signaling pathway. This cell line contains a beta-lactamase reporter gene under control of the Smad binding element (SBE) stably integrated into HEK 293T cells. Also cytotoxicity of the compounds was tested in parallel by measuring the cell viability using CellTiter-Glo assay system in the same wells.
Tox21 Assay Protocol Summary: SBE-bla HEK 293T cells were dispensed at 4,000/well in 5 uL of assay medium into black wall/clear-bottom 1536-well plates using a Multidrop Combi (ThermoFisher Scientific, Waltham, MA) dispenser. After the assay plates were incubated at 37 C and 5% CO2 for an overnight, 23 nL of compounds dissolved in DMSO, positive controls or DMSO only was transferred to the assay plate by a Pintool station (Kalypsys, San Diego, CA). Compound transfer was followed by the addition of 1 uL of 0.25 ng/mL TGF-beta1 or assay buffer using two separate tips of Flying Reagent Dispenser (FRD, Aurora Discovery, San Diego, CA). The assay plates were incubated at 37 C and 5% CO2 for 5 hr. One uL of LiveBLAzer B/G FRET substrate (Life Technologies) was added using a Flying Reagent Dispenser (FRD, Aurora Discovery, San Diego, CA) and the plates were incubated at room temperature for 2 hr. Fluorescence intensity (405 nm excitation, 460 nm and 530 nm emissions) was measured using an Envision plate reader (PerkinElmer, Shelton, CT). For cytotoxicity read, 4 uL of CellTiter-Glo reagent (Promega Corporation, Madison, WI) was added to each well of the assay plates using FRD. After 30 min incubation at room temperature, the luminescence intensity was measured using ViewLux plate reader (PerkinElmer).
On the % scale 0 is the no-effect control and ±100 the full control effect.

Row | SMILES | viability change, negative = cytotoxic
1 | [Cl][Nd]([Cl])[Cl] | 11.8% (inactive)
2 | c1ccc(CNc2ncnc3c2ncn3C2CCCCO2)cc1 (stereo not given) | 4.39% (inactive)
3 | SCCc1cnccn1 | 11.5% (inactive)
4 | CC[C@@H](CO)NCCN[C@@H](CC)CO | -1.23% [at 35.3 µM] (inactive)
5 | CCN(CC)CCNC(=O)c1cc(Cl)c(N)cc1OC | 11% [at 35.3 µM] (inactive)
6 | CC(CO)(CO)C(=O)O | 8.26% (inactive)
7 | O=C(Oc1ccccc1)c1ccc2ccccc2c1O | -12.4% (inactive)
8 | CCN(CC)CCOc1ccccc1C(=O)CCc1ccccc1 | -13.8% [at 35.3 µM] (inactive)
9 | CC1CCCO1 (stereo not given) | -9.93% (inactive)
10 | O=C1OC(=O)c2c(Br)c(Br)c(Br)c(Br)c21 | 0.124% (inactive)
11 | CC(C)(C)NCC(O)COc1cccc2c1C[C@H](O)[C@H](O)C2 (stereo not given in full) | 0.155% [at 35.3 µM] (inactive)
12 | CC[C@H]1OC(=O)[C@H](C)[C@@H](O[C@H]2C[C@@](C)(OC)[C@@H](O)[C@H](C)O2)[C@H](C)[C@@H](O[C@@H]2O[C@H](C)C[C@H](N(C)C)[C@H]2O)[C@](C)(O)C[C@@H](C)/C(=N\OCOCCOC)[C@H](C)[C@@H](O)[C@]1(C)O | 0.889% [at 35.3 µM] (inactive)
13 | CN1CCCN(C(c2ccccc2)c2ccc(Cl)cc2)CC1 (stereo not given) | -12.6% [at 35.3 µM] (inactive)
14 | Cc1cc([N+](=O)[O-])ccc1N | 1.5% (inactive)
15 | Cc1ccc(Cl)cc1N | -0.0093% (inactive)
16 | COc1cc(S(=O)(=O)Nc2ccccc2)c(OC)cc1N | 5.53% (inactive)
17 | Nc1ccc(F)cc1 | 3.42% (inactive)
18 | CC(C)N=C=NC(C)C | 1.9% (inactive)
19 | Cc1cccc2sc(N)nc12 | 1.28% (inactive)
20 | COc1ccc(-n2nc(C(F)F)cc2-c2ccc(S(C)=O)cc2)cc1 (stereo not given) | 8.48% (inactive)

Row | SMILES | viability change, negative = cytotoxic
21 | COc1ccc(C2C(=O)c3ccccc3C2=O)cc1 | 2.38% [at 35.3 µM] (inactive)
22 | O=S(=O)(Cl)c1c(Cl)cccc1Cl | 0.367% (inactive)
23 | CC1=CC[C@@H]2C[C@H]1C2(C)C | 2.23% [at 15.8 µM] (inactive)
24 | CC(C)(C(=O)c1cccnc1)c1cccnc1 | -4.21% [at 35.3 µM] (inactive)
25 | CCO[Si](C)(CCCOCC1CO1)OCC (stereo not given) | 8.22% (inactive)
26 | CC(C)Cc1ccc(CC(=O)O)cc1 | 0.868% [at 35.3 µM] (inactive)
27 | CC(C)C(=O)OCCOc1ccccc1 | 1.73% (inactive)
28 | COc1ccc(-c2cc(C(F)F)nn2-c2ccc(S(N)(=O)=O)cc2)cc1F | 0.69% [at 35.3 µM] (inactive)
29 | COc1cc(OC)c2ccc(=O)oc2c1 | 6.09% (inactive)
30 | CC(=O)Oc1cccc(O)c1 | 5.66% [at 35.3 µM] (inactive)
31 | CCOc1ncc(F)c(=O)[nH]1 | 0.0789% [at 35.3 µM] (inactive)
32 | O=c1[nH][nH]c(=O)c2cc([N+](=O)[O-])ccc12 | 4.38% (inactive)
33 | CCCCCCC(O)CCCCCCCCCCC(=O)OC (stereo not given) | -1.18% (inactive)
34 | Cc1ccc(NC(=O)N(C)C)cc1NC(=O)N(C)C | -0.0395% (inactive)
35 | Nc1cccc2c(N)cccc12 | -1.93% (inactive)
36 | CCCCCC | -9.99% (inactive)
37 | O=[N+]([O-])C1(Br)COCOC1 | 1.08% (inactive)
38 | CC(C)(O)c1coc(S(=O)(=O)NC(=O)Nc2c3c(cc4c2CCC4)CCC3)c1 | 3.63% (inactive)
39 | CC(C)COC(=O)COc1cc(Cl)c(Cl)cc1Cl | 6.88% (inactive)
40 | C/C(C=O)=C\c1ccccc1 | 0.984% (inactive)
